Source: PubChem BioAssay (Tox21)
Where “and” joins values, the source holds several entries; their conditions need not be identical. Equal values may be shown once. Records with an inconclusive call do not appear. A call without a number means that no potency is given here. A number with no mark means an inactive call. Calls of active or inactive are those of the source. Unless noted, the call rests on the fitted dose curve; in most records, active means well fitted curve in the direction sought with a large enough effect in the repeat runs; inconclusive means weak or mixed curves; inactive means no such curve, though single readings can be large; an effect the other way counts as inactive or inconclusive.

Tests used:
[1] = qHTS assay to identify small molecule antagonists of the glucocorticoid receptor (GR) signaling pathway - cell viability counter screen (AID 720693); further: nearly all actives have a fitted effect of over 55% in size
[2] = qHTS assay for identifying genotoxic compounds that show differential cytotoxicity against isogenic chicken DT40 cell lines with known DNA damage response pathways - Rev3 mutant cell line (AID 743014); further: nearly all actives have a fitted effect of over 55% in size; further: potency means the concentration at half of the fitted maximal effect
[3] = qHTS assay for identifying genotoxic compounds that show differential cytotoxicity against isogenic chicken DT40 cell lines with known DNA damage response pathways - Rad54/Ku70 mutant cell line (AID 743015); further: nearly all actives have a fitted effect of over 60% in size; further: potency means the concentration at half of the fitted maximal effect
[4] = qHTS assay to identify small molecule antagonists of the androgen receptor (AR) signaling pathway - cell viability counter screen (AID 743033; further: nearly all actives have a fitted effect of over 45% in size)
[5] = qHTS assay to identify small molecule antagonists of the androgen receptor (AR) signaling pathway using the MDA cell line - cell viability counter screen (AID 743041; further: nearly all actives have a fitted effect of over 45% in size; further: potency means the concentration at half of the fitted maximal effect)
Outline: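 Compound exposure lasted 16 h at 37C in MDA-kb2 AR-luc cells stimulated with R1881. Protease-based CellTiter-Fluor reagent was applied for the final 30 min and fluorescence measured.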

[6] = qHTS assay to identify small molecule antagonists of the thyroid receptor (TR) signaling pathway - cell viability counter screen (AID 743064); further: nearly all actives have a fitted effect of over 50% in size; further: potency means the concentration at half of the fitted maximal effect
Outline: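 In rat pituitary GH3.TRE-Luc reporter cells co-exposed to compound and 1 nM T3 for 23.5 h, cytotoxicity was assessed with CellTiter-Fluor in the same wells, read by fluorescence.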

[7] = tested on: thyroid hormone receptor (rat, GH3 cells); experiment: qHTS assay to identify small molecule agonists of the thyroid receptor (TR) signaling pathway (AID 743066; calls by dose curve)
[8] = qHTS assay to identify small molecule antagonists of the estrogen receptor alpha (ER-alpha) signaling pathway - cell viability counter screen (AID 743074; calls by dose curve; further: nearly all actives have a fitted effect of over 45% in size)
[9] = qHTS assay to identify small molecule antagonists of the estrogen receptor alpha (ER-alpha) signaling pathway using the BG1 cell line - cell viability counter screen (AID 743081);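 further: compound given together with 17beta-estradiol as the ER stimulus; series mostly up to about 70 µM; nearly all actives have a fitted effect of over 45% in size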
[10] = target: Aromatase (Homo sapiens) (UniProt P11511); experiment: qHTS assay to identify aromatase inhibitors (AID 743083); further: series mostly up to about 70 µM; nearly all actives have a fitted effect of over 55% in size
[11] = qHTS assay to identify aromatase inhibitors - cell viability counter screen (AID 743084);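 further: cells stimulated with testosterone during compound exposure; nearly all actives have a fitted effect of over 55% in size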; further: potency means the concentration at half of the fitted maximal effect
[12] = qHTS assay to identify small molecule antagonists of the thyroid receptor (TR) signaling pathway (AID 743065); further: nearly all actives have a fitted effect of over 55% in size; further: potency means the concentration at half of the fitted maximal effect
Outline: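 GH3.TRE-Luc rat pituitary cells (two TREs driving luciferase) were dosed with compound, then stimulated with 1 nM T3 (final) for 23.5 h at 37 C. ONE-Glo luminescence was the read-out, with CellTiter-Fluor fluorescence as the cytotoxicity counter-screen.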

[13] = target: Estrogen receptor (Homo sapiens) (UniProt P03372); experiment: qHTS assay to identify small molecule antagonists of the estrogen receptor alpha (ER-alpha) signaling pathway (AID 743069; active means well fitted curve in the direction sought with a large enough effect in the signal ratio in the repeat runs, not every such curve was filed as active; the % refers to the signal ratio)
Outline: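 In this cell-based reporter format, GripTite HEK293 cells harbouring ER-alpha-UAS-bla were grown overnight with 2% charcoal-stripped FBS, dosed with DMSO-dissolved compounds, then challenged with 17beta-estradiol. After 18 hr at 37C, beta-lactamase activity was detected by FRET fluorescence.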

[14] = target: Estrogen receptor (Homo sapiens) (UniProt P03372); experiment: qHTS assay to identify small molecule agonists of the estrogen receptor alpha (ER-alpha) signaling pathway (AID 743075; calls by dose curve)
[15] = target: Estrogen receptor (Homo sapiens) (UniProt P03372); experiment: qHTS assay to identify small molecule agonists of the estrogen receptor alpha (ER-alpha) signaling pathway using the BG1 cell line (AID 743079); further: nearly all actives have a fitted effect of over 20% in size
[16] = qHTS assay to identify small molecule antagonists of the estrogen receptor alpha (ER-alpha) signaling pathway using the BG1 cell line (AID 743080; calls by dose curve;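 further: BG1 cells stimulated with 17beta-estradiol alongside compound; series mostly up to about 70 µM; nearly all actives have a fitted effect of over 25% in size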)
Outline: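 Readout is ONE-Glo luminescence, taken 30 min at room temperature after reagent addition, preceded by a CellTiter-Fluor viability read; BG1-Luc-4E2 cells had received compound and 17beta-estradiol for 21.5 h at 37 C.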

[17] = target: Androgen receptor (Homo sapiens) (UniProt P10275); experiment: qHTS assay to identify small molecule agonists of the androgen receptor (AR) signaling pathway (AID 743036; active means well fitted activation curve with a large enough effect in the signal ratio in the repeat runs, with a control signal flat, not every such curve was filed as active; the % refers to the signal ratio)
Outline: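 Cell-based FRET reporter assay: HEK293 line with a UAS-beta-lactamase construct, compounds added in DMSO, 16 h exposure at 37C, then 2 h substrate step at room temperature and fluorescence intensity read.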

[18] = target: Androgen receptor (Homo sapiens) (UniProt P10275); experiment: qHTS assay to identify small molecule antagonists of the androgen receptor (AR) signaling pathway using the MDA cell line (AID 743042; further: nearly all actives have a fitted effect of over 55% in size)
Outline: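 MDA-kb2 breast carcinoma cells carrying MMTV-luciferase (AR/GR responsive) were co-treated with compounds and the agonist R1881 for 16 h at 37C. Inhibition read as ONE-Glo luminescence; CellTiter-Fluor fluorescence measured in parallel for cytotoxicity.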

Chain of Aromatase (Homo sapiens) (P11511 whole entry, looked up): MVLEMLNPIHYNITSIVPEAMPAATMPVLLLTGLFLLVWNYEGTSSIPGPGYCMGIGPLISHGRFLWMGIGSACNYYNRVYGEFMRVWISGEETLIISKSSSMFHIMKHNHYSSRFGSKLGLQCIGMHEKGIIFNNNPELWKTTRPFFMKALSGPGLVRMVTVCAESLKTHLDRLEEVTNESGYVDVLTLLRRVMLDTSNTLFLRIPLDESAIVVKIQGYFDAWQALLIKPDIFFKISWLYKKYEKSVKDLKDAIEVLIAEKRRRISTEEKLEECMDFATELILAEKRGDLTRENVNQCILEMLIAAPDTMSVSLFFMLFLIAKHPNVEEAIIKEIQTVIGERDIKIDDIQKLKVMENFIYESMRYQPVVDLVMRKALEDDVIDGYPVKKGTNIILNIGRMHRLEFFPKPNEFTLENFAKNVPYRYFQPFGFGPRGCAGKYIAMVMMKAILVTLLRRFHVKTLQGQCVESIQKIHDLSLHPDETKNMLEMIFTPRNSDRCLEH
Chain of Androgen receptor (Homo sapiens) (P10275 whole entry, looked up): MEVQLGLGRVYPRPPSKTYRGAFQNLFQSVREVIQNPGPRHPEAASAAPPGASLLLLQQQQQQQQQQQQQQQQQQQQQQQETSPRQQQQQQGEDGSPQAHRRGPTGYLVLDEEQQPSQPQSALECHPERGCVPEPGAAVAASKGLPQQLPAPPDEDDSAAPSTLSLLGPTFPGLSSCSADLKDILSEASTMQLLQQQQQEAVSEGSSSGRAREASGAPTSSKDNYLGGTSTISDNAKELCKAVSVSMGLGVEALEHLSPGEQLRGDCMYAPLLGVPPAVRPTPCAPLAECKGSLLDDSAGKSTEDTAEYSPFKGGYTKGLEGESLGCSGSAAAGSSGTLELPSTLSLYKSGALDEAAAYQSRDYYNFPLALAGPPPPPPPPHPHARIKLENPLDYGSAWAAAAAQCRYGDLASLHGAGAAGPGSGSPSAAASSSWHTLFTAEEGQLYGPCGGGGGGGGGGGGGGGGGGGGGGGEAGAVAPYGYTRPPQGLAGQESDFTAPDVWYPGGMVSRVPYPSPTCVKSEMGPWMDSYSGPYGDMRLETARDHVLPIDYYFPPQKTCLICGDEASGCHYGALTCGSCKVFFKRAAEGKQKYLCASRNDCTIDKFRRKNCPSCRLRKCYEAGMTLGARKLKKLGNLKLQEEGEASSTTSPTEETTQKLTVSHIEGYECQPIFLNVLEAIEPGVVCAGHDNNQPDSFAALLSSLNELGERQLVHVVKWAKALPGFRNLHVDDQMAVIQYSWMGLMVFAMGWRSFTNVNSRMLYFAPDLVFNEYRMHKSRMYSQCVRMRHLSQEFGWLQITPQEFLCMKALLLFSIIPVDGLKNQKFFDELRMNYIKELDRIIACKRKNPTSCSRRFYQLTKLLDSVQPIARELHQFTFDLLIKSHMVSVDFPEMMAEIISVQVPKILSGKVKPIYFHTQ
Chain of Estrogen receptor (Homo sapiens) (P03372 whole entry, looked up): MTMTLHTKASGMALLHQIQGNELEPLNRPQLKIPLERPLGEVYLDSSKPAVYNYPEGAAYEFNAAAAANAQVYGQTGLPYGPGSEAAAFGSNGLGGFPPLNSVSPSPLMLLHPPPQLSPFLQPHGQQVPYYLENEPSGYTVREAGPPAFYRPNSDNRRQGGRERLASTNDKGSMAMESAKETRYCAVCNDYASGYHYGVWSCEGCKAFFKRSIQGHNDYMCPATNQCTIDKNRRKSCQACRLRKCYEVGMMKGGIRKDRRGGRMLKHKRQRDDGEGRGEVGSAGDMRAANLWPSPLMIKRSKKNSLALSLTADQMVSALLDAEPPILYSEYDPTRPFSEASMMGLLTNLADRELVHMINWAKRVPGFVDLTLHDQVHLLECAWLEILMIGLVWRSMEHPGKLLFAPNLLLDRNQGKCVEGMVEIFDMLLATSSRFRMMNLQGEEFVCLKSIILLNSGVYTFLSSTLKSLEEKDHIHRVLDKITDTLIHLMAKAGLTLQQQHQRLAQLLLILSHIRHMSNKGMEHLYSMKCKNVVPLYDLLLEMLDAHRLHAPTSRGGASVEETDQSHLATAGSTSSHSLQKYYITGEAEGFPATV

CC(=O)[O][Al]
Potency [1]: inactive
Potency [2]: inactive
Potency [3]: inactive
Potency [4]: inactive
Potency [5]: inactive
Potency [6]: inactive
Potency [7]: inactive
Potency [8]: inactive
Potency [9]: inactive
Potency [10]: inactive
Potency [11]: inactive

O=C(O)c1ccco1
Potency [1]: inactive
Potency [2]: inactive
Potency [4]: inactive
Potency [5]: inactive
Potency [12]: inactive
Potency [7]: inactive
Potency [13]: inactive
Potency [8]: inactive
Potency [14]: inactive
Potency [15]: inactive
Potency [16]: inactive
Potency [9]: inactive
Potency [10]: inactive
Potency [11]: inactive

CCOc1ccc(N=Nc2ccc(/C=C/c3ccc(N=Nc4ccc(OCC)cc4)cc3S(=O)(=O)O)c(S(=O)(=O)O)c2)cc1
Potency [1]: inactive
Potency [2]: inactive
Potency [3]: inactive
Potency [4]: inactive
Potency [5]: 53.6 µM (active)
Potency [6]: 47.8 µM (active)
Potency [12]: 47.8 µM (active)
Potency [7]: inactive
Potency [8]: inactive
Potency [10]: inactive
Potency [11]: 26.9 µM (active)

C1CCCNCCC1
Potency [1]: inactive
Potency [2]: inactive
Potency [3]: inactive
Potency [4]: inactive
Potency [5]: inactive
Potency [12]: inactive
Potency [7]: inactive
Potency [8]: inactive
Potency [9]: inactive
Potency [10]: inactive
Potency [11]: inactive

CC1=CC=C(C(C)C)CC1
Potency [1]: inactive
Potency [2]: inactive
Potency [4]: inactive
Potency [6]: inactive
Potency [13]: inactive
Potency [8]: inactive
Potency [14]: inactive
Potency [15]: inactive
Potency [16]: inactive
Potency [9]: inactive
Potency [10]: inactive
Potency [11]: inactive

CCOc1ccc(O)cc1
Potency [1]: inactive
Potency [2]: 54.5 µM (active)
Potency [4]: inactive
Potency [5]: inactive
Potency [6]: inactive
Potency [12]: inactive
Potency [7]: inactive
Potency [8]: inactive
Potency [14]: inactive
Potency [15]: inactive
Potency [16]: inactive
Potency [9]: inactive
Potency [10]: inactive
Potency [11]: inactive

CC/C=C\CCOC(=O)CC
Potency [1]: inactive
Potency [2]: inactive
Potency [4]: inactive
Potency [5]: inactive
Potency [6]: inactive
Potency [12]: inactive
Potency [7]: inactive
Potency [8]: inactive
Potency [9]: inactive
Potency [10]: inactive
Potency [11]: inactive

CC(C)=CCC/C(C)=C/CC/C(C)=C/CO
Potency [1]: inactive
Potency [2]: 54.5 µM (active)
Potency [3]: 30.6 µM (active)
Potency [5]: inactive
Potency [12]: 61.1 µM (active)
Potency [7]: inactive
Potency [8]: inactive
Potency [9]: inactive
Potency [11]: inactive

CCCCCCCC#N
Potency [1]: inactive
Potency [2]: inactive
Potency [3]: inactive
Potency [6]: inactive
Potency [12]: inactive
Potency [7]: inactive
Potency [9]: inactive
Potency [11]: inactive

CO[C@@H]1[C@H](OC(=O)/C=C/C=C/C=C/C=C/C(=O)O)CC[C@]2(CO2)[C@H]1[C@@]1(C)O[C@@H]1CC=C(C)C
Potency [1]: inactive
Potency [2]: 2.1 nM (active) and 17.2 nM (active)
Potency [3]: 2.7 nM (active) and 10.9 nM (active)
Potency [4]: inactive
Potency [5]: inactive
Potency [6]: inactive
Potency [7]: inactive
Potency [8]: inactive
Potency [14]: inactive
Potency [15]: inactive
Potency [16]: inactive
Potency [9]: inactive
Potency [10]: inactive
Potency [11]: inactive

CCO[C@H](Cc1ccc(OCCc2ccc(OS(C)(=O)=O)cc2)cc1)C(=O)O
Potency [1]: inactive
Potency [2]: inactive
Potency [4]: inactive
Potency [17]: inactive
Potency [5]: inactive
Potency [18]: inactive
Potency [6]: inactive
Potency [12]: inactive
Potency [7]: inactive
Potency [14]: inactive
Potency [15]: inactive
Potency [16]: inactive
Potency [9]: inactive
Potency [10]: inactive
Potency [11]: inactive

CCn1cc(C(=O)O)c(=O)c2cnc(N3CCNCC3)nc21
Potency [1]: inactive
Potency [2]: inactive
Potency [3]: inactive
Potency [4]: inactive
Potency [5]: inactive
Potency [6]: inactive
Potency [12]: inactive
Potency [7]: inactive
Potency [8]: inactive
Potency [9]: inactive
Potency [10]: inactive
Potency [11]: inactive

c1ccc(-c2ccccn2)nc1
Potency [1]: inactive
Potency [2]: 24.3 µM (active)
Potency [4]: inactive
Potency [17]: inactive
Potency [5]: inactive
Potency [18]: inactive
Potency [6]: inactive
Potency [12]: inactive
Potency [7]: inactive
Potency [8]: inactive
Potency [14]: inactive
Potency [15]: inactive
Potency [16]: inactive
Potency [9]: inactive
Potency [10]: inactive
Potency [11]: inactive

CC[N+](C)(CC)CCOC(=O)C(O)(c1ccccc1)C1CCCCC1 (stereo unspecified)
Potency [1]: inactive
Potency [2]: inactive
Potency [3]: inactive
Potency [4]: inactive
Potency [12]: inactive
Potency [7]: inactive
Potency [13]: inactive
Potency [8]: inactive
Potency [14]: inactive
Potency [16]: inactive
Potency [9]: inactive
Potency [10]: inactive
Potency [11]: inactive

COc1cc2nc(N3CCN(C(=O)C4COc5ccccc5O4)CC3)nc(N)c2cc1OC (stereo unspecified)
Potency [1]: inactive
Potency [2]: inactive
Potency [4]: inactive
Potency [5]: inactive
Potency [12]: 29.8 µM (active)
Potency [7]: inactive
Potency [8]: inactive
Potency [9]: inactive

CCC(Cl)CCC(Cl)C(Cl)CC(Cl)C(Cl)C(Cl)CCl (stereo unspecified)
Potency [1]: inactive
Potency [2]: inactive
Potency [3]: inactive
Potency [4]: inactive
Potency [6]: inactive
Potency [12]: inactive
Potency [7]: inactive
Potency [8]: inactive
Potency [9]: inactive
Potency [10]: inactive
Potency [11]: inactive

CC(CC=O)c1ccccc1 (stereo unspecified)
Potency [1]: inactive
Potency [2]: inactive
Potency [3]: inactive
Potency [4]: inactive
Potency [6]: inactive
Potency [12]: inactive
Potency [7]: inactive
Potency [8]: inactive
Potency [14]: inactive
Potency [15]: inactive
Potency [16]: inactive
Potency [9]: inactive
Potency [10]: inactive
Potency [11]: inactive

Cc1cccc(C)c1OCC(=O)N[C@@H](Cc1ccccc1)[C@@H](O)C[C@H](Cc1ccccc1)NC(=O)[C@H](C(C)C)N1CCCNC1=O
Potency [1]: inactive
Potency [2]: 16.8 µM (active)
Potency [3]: 11.9 µM (active)
Potency [14]: inactive
Potency [15]: inactive
Potency [16]: inactive

C/C(=C(\CCOP(=O)(O)O)SC(=O)c1ccccc1)N(C=O)Cc1cnc(C)nc1N
Potency [1]: inactive
Potency [2]: inactive
Potency [3]: inactive
Potency [4]: inactive
Potency [18]: inactive
Potency [6]: inactive
Potency [12]: inactive
Potency [7]: inactive
Potency [13]: inactive
Potency [8]: inactive
Potency [14]: inactive
Potency [15]: inactive
Potency [16]: inactive
Potency [9]: inactive
Potency [10]: inactive
Potency [11]: inactive
